# From PubChem BioAssay AID1159580 (chemical genetic matrix, 2015)
# The campaign covered roughly 5,500 compounds. About 2,000 (36%) were called active. Another 18% or so got no clear call; they are omitted. This is one part of the list. Unmarked numbers belong to inactive results. No stated cut-off is given here; in the data, active means normalized growth mostly below about 0.91 (no sharp cut-off); inconclusive means no clear call, values can overlap the other calls; inactive means mostly above about 0.92.
# Experiment: chemical genetic growth profiling, strain panel (AID 1159580);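 further: tested at 20 µM; growth read once vehicle control cultures reached saturation at 30 °C; 1 = growth at the plate median or of vehicle wells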
# Conditions: growth OD
structure (smiles),measurement,setting,value
C[C@@H]1CC[C@H]2C(C)(C)C3CC12CC[C@@]3(C)O (some centres not stated),normalized growth,"S. cerevisiae deletion strains, locus YJR066W, strain TOR1, stronger effect = lower value",0.975
same,normalized growth,"S. cerevisiae deletion strains, locus YKL009W, strain mrt4, stronger effect = lower value",0.893
same,normalized growth,"S. cerevisiae deletion strains, locus YKL068W, stronger effect = lower value",1.01
same,normalized growth,"S. cerevisiae deletion strains, locus YKL085W, strain MDH1 (second series), stronger effect = lower value",0.961
same,normalized growth,"S. cerevisiae deletion strains, locus YKL085W, strain MDH1, stronger effect = lower value",0.961
same,normalized growth,"S. cerevisiae deletion strains, locus YKL160W, strain elf1, stronger effect = lower value",0.813 (active)
same,normalized growth,"S. cerevisiae deletion strains, locus YKL190W, strain CNB1, stronger effect = lower value",1.01
same,normalized growth,"S. cerevisiae deletion strains, locus YKR001C, strain vps1, stronger effect = lower value",0.933
same,normalized growth,"S. cerevisiae deletion strains, locus YKR026C, strain gcn3, stronger effect = lower value",0.994
same,normalized growth,"S. cerevisiae deletion strains, locus YKR091W, strain srl3, stronger effect = lower value",0.934
same,normalized growth,"S. cerevisiae deletion strains, locus YLL001W, strain dnm1, stronger effect = lower value",0.949
same,normalized growth,"S. cerevisiae deletion strains, locus YLL026W, stronger effect = lower value",0.747 (active)
same,normalized growth,"S. cerevisiae deletion strains, locus YLL041C, strain sdh2, stronger effect = lower value",0.926 (active)
same,normalized growth,"S. cerevisiae deletion strains, locus YLR027C, strain aat2, stronger effect = lower value",0.781 (active)
same,normalized growth,"S. cerevisiae deletion strains, locus YLR039C, strain RIC1, stronger effect = lower value",0.849
same,normalized growth,"S. cerevisiae deletion strains, locus YLR058C, strain SHM2, stronger effect = lower value",1
same,normalized growth,"S. cerevisiae deletion strains, locus YLR102C, strain apc9, stronger effect = lower value",0.989
same,normalized growth,"S. cerevisiae deletion strains, locus YLR113W, strain HOG1, stronger effect = lower value",0.968
same,normalized growth,"S. cerevisiae deletion strains, locus YLR221C, strain rsa3, stronger effect = lower value",0.745 (active)
same,normalized growth,"S. cerevisiae deletion strains, locus YLR258W, strain gsy2, stronger effect = lower value",0.831 (active)
same,normalized growth,"S. cerevisiae deletion strains, locus YLR262C, strain YPT6 (second series), stronger effect = lower value",0.549 (active)
same,normalized growth,"S. cerevisiae deletion strains, locus YLR262C, strain YPT6, stronger effect = lower value",0.841
same,normalized growth,"S. cerevisiae deletion strains, locus YLR268W, strain sec22, stronger effect = lower value",0.961
same,normalized growth,"S. cerevisiae deletion strains, locus YLR320W, strain mms22, stronger effect = lower value",0.628 (active)
same,normalized growth,"S. cerevisiae deletion strains, locus YLR330W, strain CHS5, stronger effect = lower value",0.876 (active)
same,normalized growth,"S. cerevisiae deletion strains, locus YLR342W, strain FKS1 (second series), stronger effect = lower value",0.886
same,normalized growth,"S. cerevisiae deletion strains, locus YLR342W, strain FKS1, stronger effect = lower value",0.861 (active)
same,normalized growth,"S. cerevisiae deletion strains, locus YLR357W, strain rsc2, stronger effect = lower value",0.754 (active)
same,normalized growth,"S. cerevisiae deletion strains, locus YLR370C, strain arc18, stronger effect = lower value",0.92
same,normalized growth,"S. cerevisiae deletion strains, locus YLR371W, strain rom2, stronger effect = lower value",0.915
same,normalized growth,"S. cerevisiae deletion strains, locus YLR384C, strain iki3, stronger effect = lower value",0.988
same,normalized growth,"S. cerevisiae deletion strains, locus YLR418C, strain cdc73, stronger effect = lower value",0.824 (active)
same,normalized growth,"S. cerevisiae deletion strains, locus YML016C, strain PPZ1, stronger effect = lower value",1.01
same,normalized growth,"S. cerevisiae deletion strains, locus YML032C, strain rad52, stronger effect = lower value",0.917
same,normalized growth,"S. cerevisiae deletion strains, locus YML120C, strain ndi1, stronger effect = lower value",0.786 (active)
same,normalized growth,"S. cerevisiae deletion strains, locus YML124C, strain tub3, stronger effect = lower value",0.99
same,normalized growth,"S. cerevisiae deletion strains, locus YMR058W, strain fet3, stronger effect = lower value",0.891 (active)
same,normalized growth,"S. cerevisiae deletion strains, locus YMR078C, strain ctf18, stronger effect = lower value",0.998
same,normalized growth,"S. cerevisiae deletion strains, locus YMR125W, strain sto1, stronger effect = lower value",0.83 (active)
same,normalized growth,"S. cerevisiae deletion strains, locus YMR129W, stronger effect = lower value",1.01
same,normalized growth,"S. cerevisiae deletion strains, locus YMR205C, strain PFK2, stronger effect = lower value",0.697 (active)
same,normalized growth,"S. cerevisiae deletion strains, locus YMR223W, strain ubp8, stronger effect = lower value",0.952
same,normalized growth,"S. cerevisiae deletion strains, locus YMR231W, strain pep5, stronger effect = lower value",0.878 (active)
same,normalized growth,"S. cerevisiae deletion strains, locus YMR307W, strain GAS1, stronger effect = lower value",0.707
same,normalized growth,"S. cerevisiae deletion strains, locus YNL067W, strain RPL9B, stronger effect = lower value",0.987
same,normalized growth,"S. cerevisiae deletion strains, locus YNL071W, strain lat1, stronger effect = lower value",0.616 (active)
same,normalized growth,"S. cerevisiae deletion strains, locus YNL183C, strain NPR1, stronger effect = lower value",0.976
same,normalized growth,"S. cerevisiae deletion strains, locus YNL209W, strain ssb2, stronger effect = lower value",0.869 (active)
same,normalized growth,"S. cerevisiae deletion strains, locus YNL233W, strain BNI4, stronger effect = lower value",0.83 (active)
same,normalized growth,"S. cerevisiae deletion strains, locus YNL248C, strain rpa49, stronger effect = lower value",0.879 (active)
same,normalized growth,"S. cerevisiae deletion strains, locus YNL250W, strain rad50, stronger effect = lower value",0.956
same,normalized growth,"S. cerevisiae deletion strains, locus YNL271C, strain bni1, stronger effect = lower value",0.938
same,normalized growth,"S. cerevisiae deletion strains, locus YNL298W, strain CLA4, stronger effect = lower value",0.884 (active)
same,normalized growth,"S. cerevisiae deletion strains, locus YNL307C, strain MCK1, stronger effect = lower value",0.977
same,normalized growth,"S. cerevisiae deletion strains, locus YNL322C, strain KRE1 (second series), stronger effect = lower value",0.971
same,normalized growth,"S. cerevisiae deletion strains, locus YNR049C, strain mso1, stronger effect = lower value",1
same,normalized growth,"S. cerevisiae deletion strains, locus YNR052C, strain pop2, stronger effect = lower value",0.865 (active)
same,normalized growth,"S. cerevisiae deletion strains, locus YOL006C, strain TOP1, stronger effect = lower value",0.982
same,normalized growth,"S. cerevisiae deletion strains, locus YOL012C, strain htz1",0.706
same,normalized growth,"S. cerevisiae deletion strains, locus YOL147C, strain pex11, stronger effect = lower value",0.965
same,normalized growth,"S. cerevisiae deletion strains, locus YOR001W, strain rrp6, stronger effect = lower value",0.81 (active)
same,normalized growth,"S. cerevisiae deletion strains, locus YOR061W, strain CKA2, stronger effect = lower value",0.958
same,normalized growth,"S. cerevisiae deletion strains, locus YOR069W, strain VPS5, stronger effect = lower value",0.998
same,normalized growth,"S. cerevisiae deletion strains, locus YOR070C, strain gyp1, stronger effect = lower value",0.813 (active)
same,normalized growth,"S. cerevisiae deletion strains, locus YOR080W, strain dia2, stronger effect = lower value",0.967
same,normalized growth,"S. cerevisiae deletion strains, locus YOR083W, strain WHI5, stronger effect = lower value",0.743 (active)
same,normalized growth,"S. cerevisiae deletion strains, locus YOR106W, strain vam3, stronger effect = lower value",0.713 (active)
same,normalized growth,"S. cerevisiae deletion strains, locus YOR136W, strain idh2, stronger effect = lower value",0.959
same,normalized growth,"S. cerevisiae deletion strains, locus YOR144C, strain elg1, stronger effect = lower value",0.972
same,normalized growth,"S. cerevisiae deletion strains, locus YOR184W, strain ser1, stronger effect = lower value",0.9
same,normalized growth,"S. cerevisiae deletion strains, locus YOR231W, strain MKK1, stronger effect = lower value",0.986
same,normalized growth,"S. cerevisiae deletion strains, locus YOR265W, strain rbl2, stronger effect = lower value",0.916 (active)
same,normalized growth,"S. cerevisiae deletion strains, locus YOR270C, strain vph1, stronger effect = lower value",0.618 (active)
same,normalized growth,"S. cerevisiae deletion strains, locus YOR290C, strain snf2, stronger effect = lower value",0.784 (active)
same,normalized growth,"S. cerevisiae deletion strains, locus YOR316C, strain cot1, stronger effect = lower value",0.987
same,normalized growth,"S. cerevisiae deletion strains, locus YPL051W, strain arl3, stronger effect = lower value",0.707 (active)
same,normalized growth,"S. cerevisiae deletion strains, locus YPL078C, strain atp4, stronger effect = lower value",0.837 (active)
same,normalized growth,"S. cerevisiae deletion strains, locus YPL106C, strain sse1, stronger effect = lower value",0.654 (active)
same,normalized growth,"S. cerevisiae deletion strains, locus YPL240C, strain hsp82, stronger effect = lower value",0.952
same,normalized growth,"S. cerevisiae deletion strains, locus YPL241C, strain CIN2, stronger effect = lower value",1.02
same,normalized growth,"S. cerevisiae deletion strains, locus YPL256C, strain CLN2, stronger effect = lower value",0.969
same,normalized growth,"S. cerevisiae deletion strains, locus YPR119W, strain clb2, stronger effect = lower value",1
same,normalized growth,"S. cerevisiae deletion strains, locus YPR141C, strain kar3, stronger effect = lower value",0.991
same,normalized growth,"S. cerevisiae deletion strains, locus YPR163C, strain tif3, stronger effect = lower value",0.993
same,normalized growth,"S. cerevisiae deletion strains, locus YPR167C, strain met16, stronger effect = lower value",0.981
same,normalized growth,"S. cerevisiae deletion strains, strain wtn01, stronger effect = lower value",0.926
same,normalized growth,"S. cerevisiae strains, strain wild type, stronger effect = lower value",0.965
